# Reference: PubChem BioAssay AID602340 (Broad Institute, 2012)
# In all, about 330,000 compounds went through this assay and about 2,600 (0.79%) were called active.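 How the source made its calls: active means mean ATP rescue above about 67%, or every replicate alone reaching that limit (limit read from the data, passing the limit was not always enough); inconclusive means no clear call, values can overlap the other calls; inactive means mean under the limit and some replicate under it.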 The list comes from a sample in which actives are over-represented; it also holds similar structures and randomly drawn compounds.
# Assay: protection of differentiated C2C12 cells from simvastatin – single point, plate reader, primary screen (AID 602340);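 further: myotubes were challenged with 10 µM simvastatin during compound exposure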
# Conditions: C2C12 myotubes + simvastatin, ATP luminescence, 48 h; at 7.49 µM; stronger effect = higher value; scaled: DMSO 0, geranylgeraniol control 100
row,SMILES,rescue of ATP level
1,CCC1(CC)NC(=O)N(CC(=O)OCC(=O)c2cc(C)c(C)cc2C)C1=O,8.64% (inactive)
2,CC(=NNC(=O)c1ccc2nc[nH]c2c1)c1ccc(Br)cc1,-6.54% (inactive)
3,O=C(CSc1nc(-c2ccco2)cc(C(F)(F)F)n1)N1CCc2ccccc2C1,2.99% (inactive)
4,O=C(NCCc1ccccc1)C1CC1,7.36% (inactive)
5,C[C@H](CO)N1C[C@H](C)[C@H](CN(C)Cc2ccc(C(F)(F)F)cc2)Oc2ccc(NC(=O)CCCCCC(=O)Nc3ccccc3N)cc2CC1=O,183% (active)
6,C[C@H]1CN([C@@H](C)CO)C(=O)CCCn2nncc2CO[C@H]1CN(C)Cc1cccc(C(=O)O)c1,-4.85% (inactive)
7,CC(=O)Nc1ccc(C(=O)CSc2nnc(Cc3ccccc3)o2)cc1,1.31% (inactive)
8,CCCc1ccc(-c2csc(NC(=O)Cc3cccs3)n2)cc1,20.4% (inactive)
9,CCOc1ccc(CCNC(=O)Nc2ccccc2)cc1OCC,1.69% (inactive)
10,O=C(O)C1CC=CCC1C(=O)NCCc1ccccc1 (stereo unspecified),104% (active)
11,COc1ccccc1CNC(=O)COC(=O)c1sc(C)nc1C,-4.29% (inactive)
12,CCc1ccc(N2CC(C(=O)Nc3ccc(S(=O)(=O)Nc4nccs4)cc3)CC2=O)cc1 (stereo unspecified),2.04% (inactive)
13,CCC(=O)Nc1ccc(C(=O)Nc2cc(C)on2)cc1,84.9% (active)
14,Cc1ccc(-c2csc(NC(=O)c3cccs3)n2)cc1,112% (active)
15,COc1ccccc1C(=O)NC(=S)Nc1ccccc1N1CCCCC1,0.351% (inactive)
16,N#Cc1ccc(Oc2ccc(C(F)(F)F)cc2NC(=O)c2ccc(F)cc2)cc1,-5.87% (inactive)
17,OCCCNc1nc(-c2ccccc2)c2cc(Cl)ccc2n1,1.1% (inactive)
18,COc1cccc(C(=O)Nc2ccc3c(c2)C(=O)N(C)[C@@H]2CC[C@@H](CC(=O)NCCCN4CCOCC4)O[C@@H]2CO3)c1,8.62% (inactive)
19,C[C@@H]1CN([C@@H](C)CO)C(=O)c2cc(C#CCN(C)C)cnc2O[C@H]1CN(C)S(=O)(=O)c1cn(C)cn1,-11.7% (inactive)
20,COc1ccc(NC(=O)CNC(=O)Cc2ccccc2)cc1OC,-3.67% (inactive)
21,CN1CCCCN2[C@H](CO)[C@H](c3ccc(-c4ccc(F)cc4)cc3)[C@@H]2C1,1.44% (inactive)
22,CC(C)C#Cc1ccc2c(c1)O[C@@H](CN(C)C(=O)CN(C)C)[C@@H](C)CN([C@H](C)CO)S2(=O)=O,-17.5% (inactive)
23,Cc1noc(C)c1S(=O)(=O)N(C)C[C@@H]1Oc2c(NS(=O)(=O)c3cn(C)cn3)cccc2C(=O)N([C@@H](C)CO)C[C@H]1C,5.29% (inactive)
24,O=C(N[C@@H]1CC[C@@H](CCNS(=O)(=O)Cc2ccccc2)O[C@@H]1CO)c1ccccc1F,-15% (inactive)
25,CCc1nc2ccccc2n(CCOCCOCCn2c(=O)c(CC)nc3ccccc32)c1=O,114% (active)
26,CO[C@@H]1CN(C)C(=O)c2ccc(NC(=O)C3CC3)cc2OC[C@@H](C)N(Cc2ccncc2)C[C@@H]1C,6.35% (inactive)

row,SMILES,rescue of ATP level
1,Cn1c(=O)c2c(nc(CN3CCOCC3)n2Cc2ccccc2)n(C)c1=O,2.6% (inactive)
2,CN(C)C(=O)c1cccc(-c2ccc3c(c2)[C@H]2[C@H](CCN2S(=O)(=O)c2cn(C)cn2)[C@@H](CO)N3)c1,13.8% (inactive)
3,COc1ccc2[nH]c(=O)c(CNc3ccc(C)c(C)c3)cc2c1,100% (active)
4,Cc1cc2nc(C)n(CCCNC(=O)Nc3ccccc3)c2cc1C,93.8% (active)
5,O=C(C[C@@H]1CC[C@@H]2[C@H](COC[C@H](O)CN2Cc2cccc(-c3ccncc3)c2)O1)N1CCOCC1,7.32% (inactive)
6,CNC(=O)C[C@H]1CC[C@@H]2[C@H](COc3ccc(NC(=O)Nc4cccc(F)c4)cc3C(=O)N2C)O1,-6.73% (inactive)
7,O=C(NCc1ccco1)C1CCCN(S(=O)(=O)c2cnc[nH]2)C1 (stereo unspecified),-4.96% (inactive)
8,COc1cccc(NC(=O)N(C)C[C@@H]2Oc3ncc(Br)cc3C(=O)N([C@@H](C)CO)C[C@H]2C)c1,17.2% (inactive)
9,O=C(C[C@@H]1C=C[C@H](NC(=O)c2ccc3c(c2)OCO3)[C@H](CO)O1)NCc1ccc(Oc2ccccc2)cc1,8.65% (inactive)
10,Cc1nc(-c2ccc(F)cc2)c(CC(=O)N2CCN(S(=O)(=O)c3ccc(F)cc3)CC2)s1,-5.66% (inactive)
11,CN1C(=O)c2cc(NS(C)(=O)=O)ccc2OC[C@@H]2O[C@@H](CC(=O)NCc3ccc(-c4ccccc4)cc3)CC[C@H]21,21.8% (inactive)
12,C/C=C/c1ccc2c(c1)O[C@@H](CN(C)C(=O)C1CCOCC1)[C@H](C)CN([C@H](C)CO)S2(=O)=O,7.79% (inactive)
13,CO[C@H]1CN(C)C(=O)c2ccc(NC(=O)C3CCC3)cc2OC[C@@H](C)N(Cc2ccccn2)C[C@H]1C,9.17% (inactive)
14,C[C@H](CO)N1C[C@H](C)[C@@H](CN(C)Cc2ccc(-c3ccccc3)cc2)Oc2ccc(NC(=O)CCC(F)(F)F)cc2CC1=O,74.7% (active)
15,C[C@H]1CN([C@@H](C)CO)C(=O)c2c(c3ccccc3n2C)-c2ccccc2CO[C@H]1CN(C)C(=O)Nc1ccc(F)cc1,19.1% (inactive)
16,NC(=O)c1ncc(C(F)(F)F)cc1Oc1ccc(F)cc1,162% (active)
17,COc1ccccc1-c1nnc(SCC(=O)N2CC(C)CC(C)C2)o1 (stereo unspecified),120% (active)
18,COc1ccc(/C(C)=N/NC(=O)c2ccc3nc[nH]c3c2)cc1,-52.1% (inactive)
19,O=C(N[C@H]1CC[C@H](CCNS(=O)(=O)c2ccc(F)cc2)O[C@H]1CO)C1CCCC1,6.44% (inactive)
20,CCOc1ccccc1C(=O)NC1CC2CCCC(C1)N2Cc1ccccc1 (stereo unspecified),97.4% (active)
21,COc1ccc2nc(N3CCN(C(=O)c4ccc([N+](=O)[O-])o4)CC3)sc2c1,73.2% (active)
22,O=C(c1cc2cc(F)ccc2[nH]1)N1CCN(c2ccc(F)cc2)CC1,0.946% (inactive)
23,O=C(NCc1ccco1)c1ccc(Cn2c(=O)c3sccc3n(Cc3ccc(F)cc3)c2=O)cc1,-13.7% (inactive)
24,CC(C)NC(=O)Nc1ccc2c(c1)C(=O)N([C@@H](C)CO)C[C@@H](C)[C@H](CN(C)Cc1ccc(C(=O)O)cc1)O2,6.31% (inactive)
25,CCc1ccc(N2CC(C(=O)N3CCCCCC3)CC2=O)cc1 (stereo unspecified),-5.19% (inactive)
26,Fc1ccccc1OCCCCn1cncn1,109% (active)

row,SMILES,rescue of ATP level
1,C[C@H]1CN([C@@H](C)CO)C(=O)Cc2cc(NC(=O)Cn3cnnn3)ccc2O[C@H]1CN(C)Cc1ccc(C(=O)O)cc1,-21.6% (inactive)
2,Cn1c(N)c(C(=O)COC(=O)c2ccc3ccccc3c2)c(=O)n(C)c1=O,-2.95% (inactive)
3,O=C(/C=C/c1ccco1)Nc1ccc(Oc2ccccc2)cc1,-25.3% (inactive)
4,Cc1nn(C)c(Oc2ccc(Cl)cc2)c1C=O,15.3% (inactive)
5,COc1ccc(C(O)c2nc(-c3ccc(OC)nc3)cs2)cc1 (stereo unspecified),4.92% (inactive)
6,CC(=O)c1ccc(NC(=O)c2cc(-c3cccs3)on2)cc1,-12.8% (inactive)
7,COCCN1C(=O)N[C@@H](c2ccccc2)C(C(=O)OC)=C1C,-10.8% (inactive)
8,OCc1ccc(OCCCOc2cccc3cccnc23)cc1,7.29% (inactive)
9,Cc1cccc(C=CC(=O)c2ccc(Cl)cc2)c1,3.66% (inactive)
10,CN1C(C(=O)NCc2ccco2)CC2Cn3c(nc4ccccc43)C21 (stereo unspecified),2.87% (inactive)
11,Fc1ccccc1COc1cccc2cccnc12,8.73% (inactive)
12,O=C(N/N=C/c1cccc(Br)c1)c1ccc(N2CCCC2=O)cc1,-20% (inactive)
13,CO[C@@H]1CN(C)C(=O)c2cc(NC(C)=O)ccc2OC[C@H](C)N(CC2CCCCC2)C[C@@H]1C,-13.7% (inactive)
14,Cc1ccc(-c2csc(NC3OC(=O)c4ccccc43)n2)cc1 (stereo unspecified),-7.28% (inactive)
15,COc1ccccc1-c1cnc2c(c1)C(=O)N([C@H](C)CO)C[C@@H](C)[C@@H](CN(C)Cc1ccncc1)O2,41.2% (inactive)
16,CCN1CCN(CCCCOc2ccccc2F)CC1,12.7% (inactive)
17,CO[C@H]1CN(C)C(=O)c2cc(NC(=O)C3CC3)ccc2OC[C@H](C)N(Cc2ccccc2)C[C@H]1C,14.1% (inactive)
18,CCS(=O)(=O)N1CCC(C(=O)N2CCN(c3ccccc3)CC2)CC1,2.16% (inactive)
19,C/C=C/c1ccc2c(c1)O[C@@H](CN(C)CC1CCOCC1)[C@@H](C)CN([C@H](C)CO)S2(=O)=O,1.59% (inactive)
20,COCC(=O)Nc1ccc2c(c1)OC[C@@H](C)N(C(=O)CC1CC1)C[C@@H](C)[C@@H](OC)CN(C)C2=O,15.1% (inactive)
21,Cc1[nH]c(=O)c(C(=O)/C=C/c2ccccc2)c2c1CCCC2,165% (active)
22,COc1ccc(NC(=O)Nc2cccc3c2O[C@H](CN(C)C(=O)Nc2cccc4ccccc24)[C@H](C)CN([C@H](C)CO)C3=O)cc1,60% (inactive)
23,CCC1(CC)NC(=O)N(CC(=O)OCC(=O)NC(=O)c2ccccc2)C1=O,-1.1% (inactive)
24,COCC(=O)Nc1ccc2c(c1)[C@@H]1C[C@H](CC(=O)NCc3ccc(-c4ccccc4)cc3)O[C@H](CO)[C@@H]1O2,-0.998% (inactive)
